The values that follow come from PubChem BioAssay.

One assay has as its system Human papillomavirus type 1a protein E7 (residues 44-93). The experiment in a line: HPV1a E7 fragment binders on microarrays, primary screen, biochemical, small-molecule microarray, residues 44-93, 635 nm fluorescence (AID 1108).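 Note: E7 fragment applied at 1 µg/mL in TBST for 1 h at 4 C; score combines spot fluorescence with its signal to noise ratio.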 The note with it: small-molecule microarray binding, fluorescence 635 nm; higher = more signal.
For `COc1ccc(-c2cc3c(c(CCc4ccccc4)n2)[Si](C(C)C)(C(C)C)OC3)cn1`, the composite z-score was -0.681. The same measure, in the same setting: under `C=CCOC(=O)[C@H]1[C@@H]2C(=O)O[C@@H](c3ccccc3)[C@@H](c3ccccc3)N2[C@@H](c2ccc(OCCOC(=O)[C@@H]3C[C@@H]4C(=O)N[C@@H](CCCCNC(C)=O)C(=O)N4[C@@H]3c3ccc(O)cc3)cc2)[C@]12C(=O)Nc1ccc(I)cc12` stands 1.37; under `COc1ccc(CCNC(=O)[C@@]2(Sc3ccc(C)cc3)CC(=O)N(C3Cc4ccccc4C3)[C@@H]2c2ccc(CO)cc2)cc1`, 1.42.

`COCCCNC(=O)[C@@]1(Sc2ccc(C)cc2)CC(=O)N(C2CCCCC2)[C@@H]1c1ccc(CO)cc1` had a composite z-score of 0.104. Still for that read-out and setting: to `COCCCNC(=O)[C@]1(CCS(=O)(=O)c2ccccc2)N=C(c2ccc(OCCCO)cc2)O[C@@H]1c1ccccc1N=[N+]=[N-]` belongs 1.23; to `CN(C)CCCNC(=O)[C@@H]1c2ccccc2C(=O)N(Cc2ccccc2Cl)[C@H]1c1ccc(CO)cc1`, 0.0979. The same measure, in the same setting: to `CO[C@H]1O[C@H](CO)[C@@H](OC(=O)Nc2ccccc2-c2ccccc2)[C@H](OC(=O)Nc2ccc3c(c2)OCO3)[C@H]1OC(=O)Nc1ccc2c(c1)OCO2` belongs 1.29. In the case of `CCCCCCCCCCC(O)C1C=CC2C(=O)N(C)C(=O)C2N1NC(=O)OC(C)(C)C` (centres undefined), the composite z-score was found to be 1.17.

Test system in the next assay: not listed separately
The experiment in a line: modulators of HCV replicon luciferase signal, primary screen, HCV replication inhibitor project, Huh7 cells, luciferase reporter (AID 1109).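 Note: huh7 hepatoma cells harbouring a luciferase neomycin HCV replicon reporter; luciferase luminescence as measure of HCV replicon replication; test concentration not given here.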 The note with it: 48 h, higher = more signal. (In general: In antiviral work, replicon cells carry a viral genome segment that copies itself.)
With `COC(=O)c1nc2oc1CC[C@@H](CO)NC(=O)N(C)Cc1cnnn1C[C@H](Cc1ccccc1)NC2=O`, the z-score was -0.421. Same read-out and setting: under `CCOC(=O)C1=CC[C@@H](c2cccc(Cl)c2)N(S(=O)(=O)c2ccc(C)cc2)C1` stands -1.76; under `C=C(COC)/C(=C/C[C@H](OC(=O)c1ccncc1)c1ccccc1OCCO)c1cnc2ccccc2c1`, -2.29. The same measure, in the same setting: under `C[C@@H]1ON(c2ccc(C(=O)OC(C)(C)C)cc2)[C@H](c2ccc(O)cc2)[C@H]1C(=O)N1C(=O)OC[C@H]1Cc1ccccc1` stands -3.77; under `CC(C)N1C(=O)C[C@@](C(=O)NCCCN(C)C)(c2ccc([N+](=O)[O-])cc2)[C@H]1c1ccc(CO)cc1`, -0.581. On the same count and under the same terms, to `COC(=O)C(CC#Cc1ccc2c(c1)[C@]1(C(=O)N2)[C@H](C(=O)N2CCN(c3ncccn3)CC2)[C@H]2C(=O)O[C@H](c3ccccc3)[C@H](c3ccccc3)N2[C@@H]1c1ccc(OCCO)cc1)C(=O)OC` belongs -1.7. Turning to `CN(C)CCCNC(=O)[C@@]1(C)c2ccccc2C(=O)N(Cc2ccccc2)[C@H]1c1ccc(CO)cc1`, the z-score is -1.94.

`CC(C)C(=C=CC[C@H](O)c1cccc(OCCO)c1)C[C@H](O)c1cc(Cl)cc(Cl)c1O` registered a z-score of -0.583.

`COCCCNC(=O)[C@@]1(Cc2ccccc2N=[N+]=[N-])N=C(c2ccc(OCCCO)cc2)O[C@H]1c1ccccc1`: the z-score is -1.54.

The molecule `COc1ccc([Si](C)(C)[C@@H]2[C@@H](CC(=O)N3Cc4ccccc4C[C@H]3CO)O[C@]3(C(=O)N(Cc4cccc(N5C(=O)c6cccc7cccc5c67)c4)c4ccccc43)[C@H]2C)cc1` had a z-score of -3.68.

The molecule `COc1ccc([Si](C)(C)[C@@H]2[C@@H](CC(=O)N(CCO)Cc3ccccc3)O[C@]3(C(=O)N(Cc4cccc(N5CCOC5=O)c4)c4ccccc43)[C@H]2C)cc1` came in with a z-score of -3.7. Still for that read-out and setting: to `CC(=O)c1ccc(C(O)C2C=CC3C(=O)N(c4ccccc4)C(=O)C3N2Nc2ccc(C#N)cc2)cc1` (centres undefined) belongs -0.0483; to `COC1OC[C@]2(C)[C@H]3C4=C(CN2C(=O)OC(C)(C)C)[C@H](C)C(CO)C(CO)C4CC[C@@H]13` (some centres undefined), -1.3.

In turn, `COCCCNC(=O)[C@@]1(Cc2ccccc2CN=[N+]=[N-])N=C(c2ccc(OCCCO)cc2)O[C@H]1c1ccccc1` came in with a z-score of -2.84. On the same count and under the same terms, under `COc1cc(CO)cc(I)c1O[C@H]1C=C(C(=O)NCCO)C[C@@H](NCc2ccc(F)cc2)[C@@H]1O` stands -4.07; under `C=CCC(OC(C)=O)[C@@H]1[C@@H](N(Cc2cccc3ccccc23)C(=O)Cc2ccc(F)cc2)c2cc(OCCCO)ccc2N1C(=O)c1ccc2ccccc2n1` (some centres undefined), -0.562; under `[N-]=[N+]=Nc1ccccc1[C@H]1OC(c2ccc(OCCCO)cc2)=N[C@@]1(Cc1ccccc1)C(=O)N1CCCCC1`, -2.13.

Take `O=C(NCc1ccccc1)[C@@H]1c2ccccc2C(=O)N(Cc2ccccc2C(F)(F)F)[C@H]1c1ccc(CO)cc1`: the z-score was determined as 0.129. Still for that read-out and setting: under `CC=CC(O)C1C=CC2C(=O)N(c3ccccc3)C(=O)C2N1Nc1ccccc1F` (centres undefined) stands -0.536.

The molecule `O=C1O[C@H](c2ccccc2)[C@H](c2ccccc2)N2[C@H]1[C@@H](C(=O)O)[C@]1(C(=O)Nc3ccc(C#CC4=CCCCC4)cc31)[C@H]2c1ccc(O)cc1` gave a z-score of -0.955. Still for that read-out and setting: under `C=CCOC(=O)[C@H]1[C@@H]2C(=O)O[C@@H](c3ccccc3)[C@@H](c3ccccc3)N2[C@@H](c2ccc(OCCOC(=O)[C@@H]3C[C@@H]4C(=O)N5CCC[C@H]5C(=O)N4[C@@H]3c3ccc(O)cc3)cc2)[C@]12C(=O)Nc1ccc(I)cc12` stands -1.71; under `CCCC[C@@H]1C[C@H]1[C@@H](NC(=O)c1ccccc1)c1ccc(C(F)(F)F)cc1`, -0.444; under `C=C(C)c1cc2c(c(CCCCCC)n1)[Si](C(C)C)(C(C)C)OC2`, -0.35. On the same count and under the same terms, under `COC(=O)[C@@]1(Cc2ccc(OC)cc2)[C@@H]2C(=CC(=O)[C@H]2CC(=O)C(=O)N(C)C)CN1C(=O)c1ccccc1` stands -2.8. Same read-out and setting: under `COC(=O)c1cn(C[C@@H](Cc2ccccc2)NC(=O)N[C@H](CO)CCc2oc(C(C)=O)c(C(=O)OC)c2C(=O)OC)nn1` stands -0.407; under `COCCOC(=O)N1C(=O)[C@@]2(c3cc(C#CC4(O)CCCCCC4)ccc31)[C@H](c1ccc(O)cc1)N1[C@H](c3ccccc3)[C@H](c3ccccc3)OC(=O)[C@H]1[C@@H]2C(=O)NC[C@H](O)c1ccccc1`, -1.03; under `C=C(C)C1CCC(C(O)C2C=CC3C(=O)N(C)C(=O)C3N2N2CCCCC2)CC1` (centres undefined), -0.385. `CC(C)(C)N1CC=CC23O[C@@H]4C=CCOC(=O)[C@@H]4[C@H]2C(=O)N(CCCCCCO)[C@@H]3C1=O` (some centres undefined) showed a z-score of 0.397.

As for `COc1ccc(-c2cc3c(c(CCc4ccccc4)n2)[Si](C(C)C)(C(C)C)OC3)cn1`, the z-score is -0.42. Same read-out and setting: to `C=CCOC(=O)[C@H]1[C@@H]2C(=O)O[C@@H](c3ccccc3)[C@@H](c3ccccc3)N2[C@@H](c2ccc(OCCOC(=O)[C@@H]3C[C@@H]4C(=O)N[C@@H](CCCCNC(C)=O)C(=O)N4[C@@H]3c3ccc(O)cc3)cc2)[C@]12C(=O)Nc1ccc(I)cc12` belongs -1.14; to `COc1ccc(CCNC(=O)[C@@]2(Sc3ccc(C)cc3)CC(=O)N(C3Cc4ccccc4C3)[C@@H]2c2ccc(CO)cc2)cc1`, -3.04. Still for that read-out and setting: to `COCCCNC(=O)[C@@]1(Sc2ccc(C)cc2)CC(=O)N(C2CCCCC2)[C@@H]1c1ccc(CO)cc1` belongs -1.19; to `COCCCNC(=O)[C@]1(CCS(=O)(=O)c2ccccc2)N=C(c2ccc(OCCCO)cc2)O[C@@H]1c1ccccc1N=[N+]=[N-]`, -0.562; to `CN(C)CCCNC(=O)[C@@H]1c2ccccc2C(=O)N(Cc2ccccc2Cl)[C@H]1c1ccc(CO)cc1`, -1.7.

`CO[C@H]1O[C@H](CO)[C@@H](OC(=O)Nc2ccccc2-c2ccccc2)[C@H](OC(=O)Nc2ccc3c(c2)OCO3)[C@H]1OC(=O)Nc1ccc2c(c1)OCO2` showed a z-score of 1.54. The same measure, in the same setting: to `CCCCCCCCCCC(O)C1C=CC2C(=O)N(C)C(=O)C2N1NC(=O)OC(C)(C)C` (centres undefined) belongs -2.54.
